# Hit rate of the full screen: of about 320,000 compounds, about 2,100 (0.66%) were called active. Inconclusive results (about 53%) are left out. Calls follow the shape of the dose curve; as a rule, active = well fitted inhibition curve with a large enough effect in the signal ratio, with a control signal flat (not every such curve was filed as active); inconclusive = small, poorly fitted or top-dose-only effect, or effect the other way, or a change in a side signal; inactive = flat fitted curve, though single readings scatter; the % refers to the signal ratio. For the sample, actives were picked, then their nearest neighbours and some compounds at random.
# Assay: qHTS Assay for Lipid Storage Modulators in Drosophila S3 Cells;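 as to cell number change: cells counted by Cell Tracker Red CMTPX staining in the red channel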
# Conditions: BODIPY lipid droplet fluorescence, 18-24 h, cells fed with added oleic acid; cell number change: measured here: cell count max response; series mostly up to 46.1 µM
# Summary of the method: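 Drosophila S3 cells got compounds at several concentrations plus oleic acid (400 uM solution). Laser-scanning cytometry with 488 nm excitation read lipid droplets at 500-530 nm and cells at 575-640 nm. Percent activity was relative to 20 uM Triacsin C.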
# Potency is read from the fitted curve at half-maximal effect.
SMILES,Potency,cell number change [%],outcome
Cc1ccc(S(=O)(=O)N2CCC(C(=O)NNS(=O)(=O)c3ccc(Cl)cc3)CC2)cc1,inactive,4.8,–
COC(=O)N1[C@H](Cc2ccccc2)C=C[C@]1(C)C(=O)NCc1ccccn1,inactive,11.5,–
CCn1c(CSc2nc3ccccc3s2)nnc1SCC(=O)c1ccc(O)cc1O,inactive,-7.44,–
Cc1ccc(C(=O)c2c(NC(=O)c3cccnc3)sc3c2CCCC3)cc1,inactive,17.7,–
O=C(O)C1CC=CCC1C(=O)Nc1cc(Cl)ccc1Cl (centres undefined),inactive,-10.1,–
N#C/C(=C/c1cccc([N+](=O)[O-])c1)c1nnc2n1CCCCC2,2.59 µM (active),-13.7,–
CC(C)(C)c1nc(SCC(=O)Nc2ccc3c(c2)OCCO3)c2ccccc2n1,18.4 µM (active),-25.4,–
CN(CC(=O)Nc1ccccc1F)S(=O)(=O)c1ccc2c(c1)n(C)c(=O)c(=O)n2C,inactive,1.35,–
CCOC(=O)N1CCN(S(=O)(=O)c2ccc(Cl)cc2)CC1,inactive,24.3,–
COc1ccc(Cl)cc1NS(=O)(=O)c1cccc(C(=O)NCC(c2ccco2)N(C)C)c1 (centres undefined),–,–,inactive [at 0.369 µM]
CC(C)(C)OC(=O)NOCC(=O)N(Cc1ccccc1)CC(O)COc1ccccc1 (centres undefined),7.31 µM (active),-1.25,–
COc1ccccc1CNC(=O)[C@@H]1CCCN1S(=O)(=O)c1ccc(Cl)cc1,inactive,-7.14,–
c1ccc(-n2cc(CN3CCC(N4CCOCC4)CC3)c(-c3ccc4c(c3)OCO4)n2)cc1,inactive,13.9,–
COc1cccc(CNC(=O)C2CCCN(c3ncnc4c3nc3n4CCCCC3)C2)c1 (centres undefined),inactive,–,–
O=C(CCCn1c(SCc2cccc(F)c2)nc2ccccc2c1=O)NCC1CCCO1 (centres undefined),inactive,-0.301,–
COc1cccc(C(=O)N2CCN(C(=O)C3COc4ccccc4O3)CC2)c1 (centres undefined),inactive,–,–
O=C(CCc1nnc2n(Cc3ccc(Cl)cc3)c(=O)c3ccccc3n12)N1CCN(c2ccccn2)CC1,inactive,-18.3,–
CS(=O)(=O)c1ncc(Cl)c(C(=O)Nc2ccc(OC(F)F)cc2)n1,18.4 µM (active),-13.9,–
COc1ccc(/C=C2\SC(=O)N(CCNC(=O)C3CC4C=CC3C4)C2=O)cc1 (centres undefined),inactive,–,–
CSc1ccccc1OCc1cc(C(=O)NCCN2CCCc3ccccc32)no1,inactive,–,–
COc1ccc(C(CC(=O)O)NS(=O)(=O)c2ccc(C)cc2)cc1 (centres undefined),2.91 µM (active),9.41,–
CCOc1ccc(NC(=O)CNS(=O)(=O)c2c(C)cc(C)cc2C)cc1,0.92 µM (active),–,–
COc1ccc(NC(=O)C2=CC(c3ccco3)=NS(=O)(=O)N2C)cc1,inactive,15,–

SMILES,Potency,cell number change [%],outcome
CCC(=O)Nc1ccc(S(=O)(=O)Nc2ccc(Cl)nn2)cc1,inactive,-1.17,–
Cc1cc(O)c(C(C)C)cc1NS(=O)(=O)c1ccccc1,inactive,-16.1,–
Cn1nnc(NC(=O)c2ccccc2)n1,inactive,-11.2,–
CCc1c(C)sc(NC(=O)Cc2ccccc2OC)c1C(=O)N1CCOCC1,inactive,-8.21,–
COC(=O)c1ccc(NS(=O)(=O)c2ccc(OC)cc2)cc1,inactive,–,–
CCCCCCCCCCCCS[C@H]1CS(=O)(=O)C[C@@H]1O,inactive,-8.76,–
Cc1nn(C(C)CC(=O)O)c(C)c1C (centres undefined),23.1 µM (active),–,–
O=S(=O)(NCC(c1ccco1)N1CCN(c2ccccc2F)CC1)c1ccc2c(c1)OCCO2 (centres undefined),23.1 µM (active),–,–
O=C1c2ccccc2NC(c2cccc([N+](=O)[O-])c2)N1O (centres undefined),inactive,5.94,–
CCc1ccc(CN(C)C(=O)c2cc(=O)c3ccccc3o2)cc1,inactive,–,–
Cc1ccccc1-n1nc(C)c2cc(C(=O)N3CCN(S(=O)(=O)c4ccc(Cl)cc4)CC3)sc21,inactive,-4.24,–
COc1ccc(OCc2cc(C(=O)N(C)C(C)c3ccon3)no2)c(Cl)c1 (centres undefined),inactive,-9.97,–
COCc1cc(C)nc(SCC(=O)Nc2ccc3c(c2)OCCO3)c1C#N,inactive,16.8,–
Cc1ccc(-n2nc3c(c2NC(=O)CC(C)C)CS(=O)C3)cc1 (centres undefined),inactive,-3.89,–
CC(C)Cn1c(=O)c2sccc2n2c(CCCC(=O)NC3CCN(Cc4ccccc4)CC3)nnc12,inactive,6.76,–
CCC(CC)C(=O)NCCc1cc2ccc(C)c(C)c2[nH]c1=O,inactive,–,–
CCOC(=O)c1sc(NC(C)=O)nc1C,inactive,–,–
COc1ccccc1CN1CCN(Cc2nc(Cc3ccccc3)no2)CC1,inactive,-11.2,–
CCC1(c2ccc(F)cc2)NC(=O)N(CC(=O)N2CCOCC2)C1=O (centres undefined),inactive,-2.03,–
CC1CCCCN1C(=O)CSc1nnc2c(n1)[nH]c1ccc(F)cc12 (centres undefined),inactive,8.7,–
CCC(C(=O)NC1CCCCC1)n1c2ccccc2c2nc(=O)cc(C)n21 (centres undefined),inactive,1.33,–
CCSc1nnc(NC(=O)c2nc(S(=O)(=O)Cc3ccc(F)cc3)ncc2Cl)s1,inactive,-9.14,–
CCCCn1c(N)c(N(CC)C(=O)c2ccc([N+](=O)[O-])c(C)c2)c(=O)[nH]c1=O,inactive,6.41,–

SMILES,Potency,cell number change [%],outcome
CCC(C)OC(=O)C1=C(C)OC23OC(N)=C(C#N)C12C(=O)c1ccccc13 (centres undefined),inactive,2.42,–
COc1ccc(-c2nc(CS(=O)(=O)CC(=O)NCc3ccccc3Br)c(C)o2)cc1,inactive,11.5,–
COc1ccccc1Nc1nn2c(=O)c3ccc(C(=O)NCc4cccnc4)cc3nc2s1,inactive,-12.9,–
O=C(NC(Nc1nc2ccc([N+](=O)[O-])cc2s1)(C(F)(F)F)C(F)(F)F)c1cccnc1,inactive,-11,–
O=C(CN(Cc1ccc(F)cc1)C(=O)c1csnn1)NC1CCCC1,inactive,10.5,–
Cc1cc(C)c2nc(-c3ccncc3)cc(C(=O)N3CCN(Cc4ccccc4Cl)CC3)c2c1,inactive,-25.7,–
O=C(NC12CC3CC(CC(C3)C1)C2)c1cnccn1,inactive,3.24,–
Cc1c(C(=O)O)sc2nc(CSc3ncc(C(F)(F)F)cc3Cl)[nH]c(=O)c12,inactive,6.43,–
COc1ccc(CN2CC(C(=O)NCCc3ccc(C)cc3)CC2=O)cc1 (centres undefined),inactive,1.29,–
CCc1ccc(C(=O)/C=C/c2ccc([N+](=O)[O-])o2)cc1,1.3 µM (active),-21.1,–
Cc1ccnc2nc(C(=O)Nc3nccs3)nn12,inactive,-14.4,–
Cc1cc(C)nc(Sc2ccc([N+](=O)[O-])cc2[N+](=O)[O-])n1,16.4 µM (active),-6.83,–
Cc1[nH]c(C)c(S(=O)(=O)N(Cc2ccccc2)C(C)(C)C)c1C(=O)N1CCCC1,inactive,-27.6,–
CCC(Sc1nc(C)cc(=O)[nH]1)C(=O)Nc1nc2c(s1)CCCC2 (centres undefined),14.6 µM (active),-8.37,–
CCN1CCN(Cc2ccc(NC(=O)c3ccc(C)c(NC(=O)c4c[nH]c5cc(C(F)(F)F)ccc5c4=O)c3)cc2C(F)(F)F)CC1,10.3 µM (active),-28.9,–
CCOc1cc(C(c2c(C)[nH][nH]c2=O)c2c(C)[nH][nH]c2=O)ccc1OS(=O)(=O)c1ccc(C)cc1,inactive,16,–
Cc1c(C(=O)NC(C)C)c(-c2ccccc2)nn1-c1ccccc1,inactive,-7.38,–
Cc1cc(C)c(NC(=O)CN2C(=O)CC(C)S(=O)(=O)c3ccccc32)c(C)c1 (centres undefined),inactive,13.7,–
Cn1c(NC(=O)/C=C\c2ccccc2)cc(=O)n(C)c1=O,inactive,-2.62,–
Cc1noc(C)c1COC(=O)c1csc2c1CCCC2,inactive,–,–
CS(=O)(=O)N(C(=O)NC(=O)NC12CC3CC(CC(C3)C1)C2)C1CCCCC1,inactive,9.2,–
CCNC(=S)N1CCc2cc(OC)c(OC)cc2C1COc1ccccc1OC (centres undefined),11.6 µM (active),-25.8,–
CCC(=O)N(c1ccc(C(=O)O)cc1)c1nc(-c2ccc(OC)cc2)c(C)s1,inactive,-9.44,–

SMILES,Potency,cell number change [%],outcome
CC(=O)NCC(=O)NC1CCCc2c1cnn2-c1ccc(C(C)(C)C)cc1 (centres undefined),inactive,–,–
c1ccc(-n2nnnc2Oc2cccc3cccnc23)cc1,inactive,–,–
CCC1Oc2ccccc2N(CC(=O)NC2CCCCC2)C1=O (centres undefined),inactive,2.82,–
CCCNc1c(NS(=O)(=O)c2ccc(C)c(C)c2)c(=O)oc2ccccc12,0.291 µM (active),-4.13,–
Cc1cc(OCC(=O)NCc2ccncc2)c2c(C)c(C)c(=O)oc2c1,inactive,8.73,–
COc1cccc(/C=C2\SC(=O)N(CC(=O)NC3CCS(=O)(=O)C3)C2=O)c1 (centres undefined),inactive,0.472,–
COCCN(C(=O)CCl)C(C(=O)NC1CCCCC1)c1ccccc1C (centres undefined),23.1 µM (active),-11.6,–
O=C(CCc1c[nH]c2ccccc12)N1CCCCCCC1,inactive,-19.1,–
COc1ccc(-c2ccc(NS(=O)(=O)c3cc([N+](=O)[O-])c(C)c([N+](=O)[O-])c3)cc2)nn1,inactive,-13.5,–
CCN(CC)CCNc1nc2c(c(=O)n(C)c(=O)n2C)n1C/C=C(/C)Cl,inactive,-1.05,–
Cc1ccc(S(=O)(=O)N2CCCCC2CCNC(=O)C(=O)NC2CCCC2)cc1 (centres undefined),0.184 µM (active),-16.3,–
COc1cc(/C=C(\C#N)C(=O)NCc2cccs2)ccc1O,inactive,-0.911,–
Cc1ccccc1N(Cc1cc(=O)[nH]c2ccccc12)C(=O)CCl,inactive,13.2,–
COC(=O)c1ccncc1C(=O)Nc1ccc(Oc2ncc(C(F)(F)F)cc2Cl)cc1,inactive,-10.1,–
Cc1ccc(C2(c3noc(CN4C[C@@H](C)O[C@@H](C)C4)n3)CCCC2)cc1,inactive,-4.24,–
Cc1ccc(/C=N/NC(=O)c2nnn(-c3nonc3N)c2C)o1,inactive,-13.6,–
O=S1(=O)CC/C(=N\O)c2ccccc21,inactive,0.644,–
COc1ccccc1CNC(=O)Cn1cccc1C(=O)c1ccccc1C,inactive,-15.2,–
O=C(NCCN1CCN(C(=O)c2cccc([N+](=O)[O-])c2)CC1)C(=O)NCc1ccc(Cl)cc1,6.51 µM (active),-18.5,–
Cc1ccc(NC(=O)CCC(=O)n2nc(C)cc2C)c(C)c1,18.4 µM (active),–,–
Cc1oc(/N=C/c2ccccc2)c(C#N)c1C,inactive,0.993,–
